In the supplement of paper PMC6555819:

How the values were obtained:
Assay in all cases: PBM binding z-score (relative to random genomic background probes); higher = stronger binding; sequences stand for … in GC…GCGATTGACAGCGTAGAATGAAGG
[1] = tested on: FXR:RXRa (NR concentration 270 nM, RXRa partner concentration 90 nM)
Procedure, shortened: (§1)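 Each nuclear receptor dimer, without ligand, was incubated for 1 h on custom Agilent 4×180K protein-binding microarrays. Binding was detected with antibodies against each partner (one per run), and scanned fluorescence was regression-normalized. The binding z-scores are referenced to random human genomic background probes.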

[2] = tested on: LXRa:RXRa (NR concentration 270 nM, RXRa partner concentration 90 nM)
Procedure, shortened: as §1

[3] = tested on: LXRa homodimer (NR concentration 270 nM)
Procedure, shortened: as §1

[4] = tested on: LXRb:RXRa (NR concentration 270 nM, RXRa partner concentration 90 nM)
Procedure, shortened: as §1

[5] = tested on: LXRb homodimer (NR concentration 270 nM)
Procedure, shortened: as §1

[6] = tested on: PPARa:RXRa (NR concentration 270 nM, RXRa partner concentration 90 nM)
Procedure, shortened: as §1

[7] = tested on: PPARg:RXRa (NR concentration 180 nM, RXRa partner concentration 90 nM)
Procedure, shortened: as §1

[8] = tested on: PPARg:RXRa 270nM:90nM, anti-RXR (NR concentration 270 nM, RXRa partner concentration 90 nM)
Procedure, shortened: as §1

[9] = tested on: PPARg:RXRa 30nM:10nM, anti-RXR (NR concentration 30 nM, RXRa partner concentration 10 nM)
Procedure, shortened: as §1

[10] = tested on: PPARg:RXRa 90nM:30nM, anti-RXR (NR concentration 90 nM, RXRa partner concentration 30 nM)
Procedure, shortened: as §1

Sequence	PBM binding z-score [1]	PBM binding z-score [2]	PBM binding z-score [3]	PBM binding z-score [4]	PBM binding z-score [5]	PBM binding z-score [6]	PBM binding z-score [7]	PBM binding z-score [8]	PBM binding z-score [9]	PBM binding z-score [10]
TCTTGTAGATCAAGCAGGTTAAGAACGCCTGAGT	0.558	0.44	-0.0745	0.534	-0.492	0.851	-0.197	1.21	2.6	1.7
ACTATTAGTTGAGACGAGGGCAAACGATAGGTTG	0.392	0.212	0.35	0.169	0.32	0.382	0.773	0.206	0.117	0.161
TCATATAGGTAAATGCTAAGTGAAAGTCCGATCT	1.1	0.928	0.284	0.773	-0.0273	1.17	0.762	2.04	3.9	2.9
CCTAGCAGGCCAGGGGCACTCAAGCATTTCGCTT	-0.742	-0.659	-0.647	-0.578	-1.19	-0.331	-0.281	-0.0349	-0.949	-0.765
GCTTGTAGCTCAAGGTTAAGAAAGACTAAGCTAA	-0.0638	0.559	-0.361	0.165	-0.751	0.893	-0.394	0.557	-0.472	0.243
TGAATGAGGTTAAAGAACAGGGAACGTGGCGTCG	2.39	1.98	-0.259	1.32	0.39	3.38	2.53	3.32	1.51	3.04
TGAATGAGGTTATAAGATCAGGGAACGTTGCAAA	1.18	1.31	-0.538	0.8	-0.0754	2.61	1.22	1.75	0.754	1.38
CCGACTCGGGCAAAGGTTACCATACTCAGTACGA	1.22	1.83	-0.0865	1.94	-0.792	4.45	8.25	8.33	7.28	9.75
CCTTACGGGTCAAGGTTTTAGCACGGGTGGTACG	4.88	3.1	0.107	2.74	-0.202	4.56	4.23	4.44	1.43	3.33
TCATATAGGTAAATGTGAAAGTCGAACGATATGA	0.203	0.245	-0.116	0.343	-0.015	0.983	1.44	2.01	3.79	2.88
CCTATTAGTTGACCATAGGGGCAACCGAAGCTCG	0.589	0.362	0.304	0.153	0.195	0.245	0.395	0.309	-0.142	0.113
TATAGTTGGTCAAAGGTCACACACTCGAAATGCG	5.81	6.08	3.62	5.5	2.11	6.7	11.4	9.75	9.43	10.9
TCTATTAGTCGAAGGGCAACCGACGAGTCCGTTT	0.678	0.643	0.0615	0.638	0.475	0.751	0.274	2.2	3.57	2.77
AGAACGAGGGCAATGAGTTGATAACACGGGTGGC	0.198	0.102	-0.716	-0.182	-0.584	1.28	1.84	0.983	0.0129	0.611
ATCTCTAGGTAAAAGTTCAGTGAGTCCCGAGGAT	0.932	1.64	1.36	1.11	0.656	4.26	7.9	7.98	7.48	9.16
ACTAGTTGGTCCGCTGAGGTCACACACAATTCGG	2.59	2.61	1.91	3.24	0.456	3.57	1.38	1.99	0.517	1.36
GCAGACAGGTGAAACGCAAGTAACTCAGGGTGGC	-0.454	-0.128	-0.469	-0.359	-0.954	0.613	0.63	-0.0352	-0.456	-0.429
TAGCCTACGTCAGATCGGGCCAGTATACGCTATA	-0.48	-0.971	-0.851	-1.01	-0.669	-0.78	0.214	-0.86	-0.34	-0.771
CGTCCAAGTTCAGCAGGTCAGTGAAAGCGACGTG	2.28	2.06	1.12	1.53	-0.267	2.49	0.395	1.17	-0.436	0.285
ACTATTAGTTGACTTAGGGCATCCGATACGACGC	-0.0291	0.0994	0.216	-0.154	0.3	-0.203	0.827	0.149	0.353	0.396
ACTAGCAGGCCTAGTTTGGGTCACTCAAACAAAG	-0.223	-0.267	-0.434	0.356	-0.757	1.13	-0.314	0.138	-0.572	-0.184
CGTCAAAGATCAACTAAGGTAACGTAAAGCACGC	1.52	0.952	0.0696	0.635	-0.0274	1.19	0.897	0.957	0.274	0.711
CCTACTGGGCCGAAAAGGTCATTGATGCCGATAA	3.42	4.38	2.91	3.93	0.134	4.47	1.7	3.34	0.611	2.39
TCTTGTAGATCAAAGGATAAGAAAGCCGAAGCCT	0.762	0.274	-0.116	-0.287	-0.528	0.671	1.13	3.36	3.43	3.38
ACTATTAGCTGAGACGAGGGCAACCGATAGGTTG	0.185	-0.00873	0.0861	0.0453	0.238	0.0501	0.663	0.238	-0.205	0.302
